aSyn 5UTR act: Activators working through SNCA 5'UTR binding (MLPCN); alpha-synuclein 5'UTR reporter, activators screen; activity score, % (tested at 7.5 µM), hits read low; 7.1% of 300,000 active; in the data active = activity score below about -60%
An asterisk follows results filed as active. A selection follows.

SMILES | aSyn 5UTR act
O=C(N/N=C/C=C/c1ccc([N+](=O)[O-])cc1)c1cccs1 | -76.7*
Cc1ccc(NC2Nc3cc(C)nn3S2)c(C)c1 (stereo unspecified) | -138.3*
Cc1ccc2sc3ccc(NC(=O)c4ccccc4Cl)cc3c(=O)c2c1 | -109.1*
CN1CCN(C2=C(Cl)C(=O)N(Cc3ccccc3)C2=O)CC1 | -119.6*
Clc1cccc(N/N=C(\Cc2nc3ccccc3[nH]2)c2ccccc2)c1 | -102.1*
Cc1cc2ccccc2n1CCNC(=O)c1cccs1 | -121.3*
Cn1cc(C(=O)N/N=C/c2cccs2)c2ccccc21 | -181.0*
COc1ccc(-c2csc(-n3ncc(C(=O)O)c3C(F)(F)F)n2)cc1 | -76.3*
Cc1cc(C)n(-c2ccc(C(=O)OCc3ccccc3)cc2)n1 | -68.0*
c1ccc2nc(SCc3cn4ccccc4n3)cnc2c1 | -65.7*
COC(=O)Cn1c(=NC(=O)c2ccc([N+](=O)[O-])s2)sc2cc(Br)ccc21 | -67.8*
O=C(CCc1nc2ccccc2s1)OCC(=O)c1ccccc1 | -99.9*
CCc1ccc(Nc2nnc(SCC(=O)Nc3cccc(S(=O)(=O)NC4=NCCCCC4)c3)s2)cc1 | -147.2*
C(/C=C/c1ccccc1)=N/N1CCN(c2ccccc2)CC1 | -136.4*
COc1cccc(N(C(=O)CCl)C(C(=O)NCCc2ccccc2)c2cccs2)c1 (stereo unspecified) | -111.8*
CCOC(=O)c1sc(NNC(=O)c2ccc(F)cc2)nc1C | -76.1*
COc1ccccc1C(=O)NNC(=O)c1ccc(Cl)cc1 | -70.3*
CC(=O)Nc1ccc(/C=C/c2nc3ccccc3[nH]c2=O)cc1 | -82.6*
CC(C)C(=O)NC(c1ccco1)c1ccc2cccnc2c1O (stereo unspecified) | 63.1
CCOc1cccc2sc(N(CCCN(C)C)C(=O)c3ccc(S(=O)(=O)N(C)Cc4ccccc4)cc3)nc12 | 55.9
Cc1nc2ccccn2c1C(=O)N=Nc1c(O)[nH]c2ccccc12 | -103.2*
Cc1ccc(C(=O)Nc2ccc(S(=O)(=O)NCc3ccco3)cc2)cc1 | -92.2*
CCOc1ccc(NC(=O)c2ccccn2)cc1 | 104.3
C/C(=N/OCc1ccc(Br)cc1)c1ccccn1 | -122.7*
Cc1cc(NC(=O)CSc2nc(-c3ccco3)cc(C(F)(F)F)n2)no1 | 68.9
SMILES | aSyn 5UTR act
COc1cc(C)c(C(=O)CC(=O)c2c(C)cc(OC)cc2C)c(C)c1 | 72.2
CCCCOc1ccc(C(=S)N2CCC(C(N)=O)CC2)cc1 | -85.9*
Cc1ccccc1-c1nnc(SCC(=O)N2CCCC2)o1 | -135.3*
Cc1ccc2c(C)nc(Nc3nc(CSc4nc5ccccc5[nH]4)cc(=O)[nH]3)nc2c1 | 55.4
CC(=O)Nc1cccc(OCC(=O)Nc2ccc(F)cc2)c1 | -77.5*
NC(=O)C1CCN(C(=S)c2ccc(-c3ccc(Br)cc3)o2)CC1 | -126.5*
COc1ccc(C(=O)O/N=C(\N)c2ccc(Cl)cc2)cc1 | -195.8*
Cc1cc(=O)[nH]c(N/N=C/c2cc(C)n(-c3ccccc3)c2C)n1 | -63.4*
COc1ccc(/C=C/C(=O)OCC(=O)c2ccc3c(c2)NC(=O)CO3)c(OC)c1 | 41.7
O=C(Nc1nc2cc3c(cc2s1)OCO3)C1CCCCC1 | -139.5*
CCCCN1CC(O)=C(c2nc3ccccc3s2)C1=N | -167.4*
O=S(=O)(Cc1cc(-c2ccccc2Cl)no1)c1ccccc1 | -129.7*
COCCCN1CN=C(Nc2nc3ccccc3o2)NC1 | -81.7*
O=C(CCS(=O)(=O)c1ccc(Br)cc1)Nc1ccc2c(c1)OCO2 | -64.1*
N=c1oc2cc(O)ccc2cc1C(=O)Nc1ccc(F)cc1 | -147.8*
O=S(=O)(c1ccccc1)n1ccc(-c2cnc(-c3ccccc3)s2)n1 | -130.8*
Cc1c(Cl)cccc1N=Cc1ccc([N+](=O)[O-])s1 | -89.0*
c1ccc(Cn2c(-c3cncs3)nc3ccccc32)cc1 | -92.0*
CN(C)c1ccc(/C=C(\C#N)c2ccccn2)cc1 | 101.5
O=[N+]([O-])c1cccnc1Sc1ccc(Br)cc1 | 49.5
Cc1ccc(O)c(-c2cc(-c3ccc(F)cc3)no2)c1 | -108.7*
CCn1c(C(=O)NC2CCC(C)CC2)cc2sccc21 (stereo unspecified) | -87.3*
CC(C)(C)c1ccc(-c2csc(NNC3=NCCCCC3)n2)cc1 | -78.3*
COCc1cc(C)nc(Nc2ccc(C)c(C)c2)c1C#N | -70.6*
Cc1sc2nc3ccc(N4CCCCC4)nn3c(=O)c2c1C | -180.7*
SMILES | aSyn 5UTR act
O=C(Nc1ccc2nc(-c3ccco3)c(-c3ccco3)nc2c1)NC1CC1 | -64.9*
Cc1cc(NC(=O)/C=C/c2ccccc2)no1 | -156.2*
c1ccc(Nc2nnc(-c3cccc4ccccc34)o2)cc1 | -92.8*
O=C(/C=C/c1ccc(F)cc1)N1CCCc2ccccc21 | -64.9*
Cc1ccc(-c2cc(C(=O)N3CCN(c4ccc(F)cc4)CC3)c3ccccc3n2)o1 | -95.8*
CCC(C)(C)c1ccc(Oc2cccc(C(=O)O)c2)cc1 | -94.6*
O=C(NCc1ccco1)c1ccc(Cn2c(=O)c3ccccc3n(Cc3cccc(Cl)c3)c2=O)cc1 | 64.3
O=C(NCCc1ccccc1)C(=O)Nc1ccc2c(c1)OCCO2 | -136.8*
C(=N\Nc1ccc2nncn2n1)/c1ccccn1 | 66.6
Cc1cc(N/N=C/c2ccccc2O)c2ccccc2n1 | -113.5*
CCOc1ccc(NC(=O)c2ccccc2O)cc1 | -66.3*
CCN(CC)c1ccc(C(=O)Nc2cccc(F)c2)cc1 | -77.1*
COc1ccc(OC)c(-c2cc(C(=O)Nc3c(C)nn(Cc4ccccc4)c3C)no2)c1 | 61.0
CC(=O)Nc1ccc(NC(=O)C(C)OC(=O)/C(C#N)=C/c2ccc(N(C)C)cc2)cc1 (stereo unspecified) | -85.4*
CCc1c(C(=O)OCc2ccccc2)[nH]c(C)c1C | -116.9*
COCCCn1c(SCC(=O)Nc2ccc(C(C)=O)cc2)nc2ccccc2c1=O | -84.0*
